According to PubChem BioAssay AID1159580 (chemical genetic matrix, 2015):
Where “and” joins values, the source holds several entries; their conditions need not be identical. Identical values can stand only once. The whole screen tested about 5,500 compounds, of which about 2,000 (36%) were called active. Inconclusive results (about 18%) are left out. Rule as the data show it: active = normalized growth mostly below about 0.91 (no sharp cut-off); inconclusive = no clear call, values can overlap the other calls; inactive = mostly above about 0.92. The list shows a part of the results.

Assay: chemical genetic growth profiling, strain panel (AID 1159580);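 also: tested at 20 µM; growth read once vehicle control cultures reached saturation at 30 °C; 1 = growth at the plate median or of vehicle wells; lower values mean less growth of the strain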
Conditions: S. cerevisiae deletion strains, growth OD

Measured: normalized growth

Nc1c(Br)cc(Br)cc1CNC1CCC(O)CC1 (centres undefined)
inactive: locus YAL021C, strain ccr4, stronger effect = lower value 1.01 | locus YAL026C, strain drs2, stronger effect = lower value 0.968 | locus YAL030W, strain snc1, stronger effect = lower value 1.01 | locus YBL061C, strain skt5, stronger effect = lower value 1.02 | locus YBR009C, strain hhf1, stronger effect = lower value 1.03 | locus YBR021W, strain FUR4, stronger effect = lower value 0.996 | locus YBR023C, strain chs3, stronger effect = lower value 1.01 | locus YBR171W, strain sec66, stronger effect = lower value 1.02 | locus YBR229C, strain ROT2, stronger effect = lower value 1.01 | locus YBR231C, strain swc5, stronger effect = lower value 1.01 | locus YBR279W, strain paf1, stronger effect = lower value 1.01 | locus YCL011C, strain gbp2, stronger effect = lower value 1.02 | locus YCL016C, strain dcc1, stronger effect = lower value 1.01 | locus YCL029C, strain bik1, stronger effect = lower value 1 | locus YCL061C, strain MRC1, stronger effect = lower value 1.02 | locus YCL069W, strain vba3, stronger effect = lower value 1.02 | locus YCR088W, strain abp1, stronger effect = lower value 1.02 | locus YDL005C, strain med2, stronger effect = lower value 1.02 | locus YDL035C, strain GPR1, stronger effect = lower value 1.01 | locus YDL040C, strain nat1, stronger effect = lower value 0.992 | locus YDL074C, strain BRE1, stronger effect = lower value 1.01 | locus YDL101C, strain DUN1, stronger effect = lower value 1.02 | locus YDL134C, strain PPH21, stronger effect = lower value 1.01 | locus YDL185W, strain tfp1, stronger effect = lower value 0.996 | locus YDL192W, strain arf1, stronger effect = lower value 0.995 | locus YDR001C, strain nth1, stronger effect = lower value 1.01 | locus YDR069C, strain doa4, stronger effect = lower value 0.985 | locus YDR101C, strain arx1, stronger effect = lower value 0.985 | locus YDR137W, strain rgp1, stronger effect = lower value 0.949 | locus YDR150W, strain NUM1, stronger effect = lower value 1 | locus YDR159W, strain sac3, stronger effect = lower value 0.997 | locus YDR162C, strain NBP2, stronger effect = lower value 1.01 | locus YDR195W, strain ref2 1 | locus YDR297W, strain sur2, stronger effect = lower value 0.982 | locus YDR318W, strain mcm21, stronger effect = lower value 1 | locus YDR334W, strain swr1, stronger effect = lower value 1.02 | locus YDR335W, strain msn5, stronger effect = lower value 0.992 | locus YDR388W, stronger effect = lower value 1.01 | locus YDR392W, strain spt3, stronger effect = lower value 0.966 | locus YDR502C, strain sam2, stronger effect = lower value 0.991 | locus YEL003W, strain gim4, stronger effect = lower value 1.01 | locus YEL037C, strain rad23, stronger effect = lower value 1.02 | locus YEL061C, strain CIN8 (second series), stronger effect = lower value 1.02 | locus YEL061C, strain CIN8, stronger effect = lower value 1.01 | locus YER015W, strain faa2, stronger effect = lower value 1.02 | locus YER016W, strain bim1, stronger effect = lower value 1 | locus YER110C, stronger effect = lower value 1 | locus YER111C, strain swi4, stronger effect = lower value 1.02 | locus YER155C, strain BEM2 (second series), stronger effect = lower value 0.992 | locus YER155C, strain BEM2, stronger effect = lower value 1.01 | locus YER167W, strain BCK2, stronger effect = lower value 1.02 | locus YFR010W, strain ubp6, stronger effect = lower value 1.03 | locus YGL078C, strain dbp3, stronger effect = lower value 0.98 | locus YGL086W, strain mad1, stronger effect = lower value 0.996 | locus YGL167C, strain pmr1, stronger effect = lower value 1 | locus YGL173C, strain kem1, stronger effect = lower value 1.03 | locus YGL227W, strain vid30, stronger effect = lower value 1.01 | locus YGL240W, strain doc1, stronger effect = lower value 0.981 | locus YGL248W, strain PDE1, stronger effect = lower value 0.997 | locus YGL253W, strain hxk2, stronger effect = lower value 1.01 | locus YGR078C, strain PAC10, stronger effect = lower value 0.994 | locus YGR135W, strain pre9, stronger effect = lower value 0.984 | locus YGR252W, strain gcn5, stronger effect = lower value 0.955 | locus YHR013C, strain ard1, stronger effect = lower value 1.02 | locus YHR027C, strain rpn1, stronger effect = lower value 1 | locus YHR030C, strain SLT2, stronger effect = lower value 1 and 1.04 | locus YHR079C, strain IRE1 (second series), stronger effect = lower value 1.01 | locus YHR079C, strain IRE1, stronger effect = lower value 1.03 | locus YHR094C, strain hxt1, stronger effect = lower value 0.998 | locus YHR129C, strain ARP1, stronger effect = lower value 1.01 | locus YHR142W, strain chs7, stronger effect = lower value 1.02 | locus YHR200W, strain rpn10, stronger effect = lower value 0.999 | locus YIL066C, strain RNR3, stronger effect = lower value 1 | locus YIL073C, strain SPO22, stronger effect = lower value 1.04 | locus YIL125W, strain kgd1, stronger effect = lower value 0.999 | locus YIR030C, strain dcg1, stronger effect = lower value 0.997 | locus YJL092W, strain hpr5, stronger effect = lower value 1.02 | locus YJL095W, strain BCK1 (second series), stronger effect = lower value 0.98 | locus YJL095W, strain BCK1, stronger effect = lower value 0.973 and 1.04 | locus YJL115W, strain asf1, stronger effect = lower value 1.02 | locus YJL129C, strain trk1, stronger effect = lower value 1.02 | locus YJL134W, strain LCB3, stronger effect = lower value 1.01 | locus YJL154C, strain vps35, stronger effect = lower value 1.02 | locus YJL164C, strain tpk1, stronger effect = lower value 1.01 | locus YJL166W, strain qcr8, stronger effect = lower value 1.02 | locus YJL168C, strain set2, stronger effect = lower value 1 | locus YJL187C, strain SWE1 (second series), stronger effect = lower value 0.993 | locus YJL187C, strain SWE1, stronger effect = lower value 0.988 | locus YJR043C, strain POL32, stronger effect = lower value 1.02
